Shown are actives, neighbours in structure and some others; about 10% of the full set was active somewhere.
HP1b binding inh: HTS for Inhibitors of HP1-beta Chromodomain Interactions with Methylated Histone Tails; Chromobox protein homolog 1 (Homo sapiens), P83916; AlphaScreen HP1-beta / biotin-H3K9me3 peptide binding; Potency, µM (series often up to 114 µM), most hits filed as inhibitors; hit rate 0.56% among 390,000; note: nearly all actives have a fitted effect of over 70% in size
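HP1-beta protein (50 nM final) preincubated 30 min at room temperature with biotinylated H3(1-18)K9me3 peptide (50 nM) in PBS pH 7.4, 0.01% Tween-20, then compound added for 30 min. AlphaScreen streptavidin donor/nickel chelate acceptor beads (10 ug/mL final), 30 min dark, luminescence read.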
G9a block: qHTS Assay for Inhibitors of Histone Lysine Methyltransferase G9a. G9a H3K9 monomethylation, AlphaScreen, 2 h. Potency, µM (highest dose often 102 µM), hits mostly inhibitors. hit rate 8.8% among 350,000; note: nearly all actives have a fitted effect of over 75% in size
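G9a (20 nM) preincubated 15 min RT with compounds, then 500 nM biotinylated H3K9 peptide and 20 uM SAM added; 2 h RT reaction. Monomethyl-H3K9 product detected by AlphaScreen with anti-H3K9me1 antibody, streptavidin donor and anti-rabbit IgG acceptor beads.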
L3MBTL1 inh: qHTS Assay for the Inhibitors of L3MBTL1; Lethal(3)malignant brain tumor-like protein 1 (Homo sapiens), Q9Y468; AlphaScreen L3MBTL1–H3K9me1 peptide binding; Potency, µM (doses to about 57.1 µM), hits mostly inhibitors; hit rate 0.66% among 230,000; AID 485360, 2010; note: nearly all actives have a fitted effect of over 60% in size
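Displacement of a biotinylated histone H3(1-15) peptide monomethylated at Lys9 (75 nM) from L3MBTL1 (50 nM) was measured by AlphaScreen after a 30 min room-temperature compound incubation; cefsulodin titration served as intraplate control.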
GLS inhibitor: qHTS for Inhibitors of Glutaminase (GLS). Glutaminase kidney isoform, mitochondrial (Homo sapiens), O94925. GLS enzymatic activity, qHTS titration. Potency, µM (series often up to 45.5 µM), most hits filed as inhibitors. hit rate 0.21% among 410,000. AID 624170, 2012
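Compounds were pin-transferred onto hKGA, after which L-glutamine (1 mM solution) and a detection mix of glutamate oxidase, HRP and Amplex Red were added. Initial and 30 min RT fluorescence reads were collected.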
BAZ2B inh: qHTS Assay for Inhibitors of BAZ2B. AlphaScreen BAZ2B-H3K14Ac peptide displacement. Potency, µM (titrated, usually from 114 µM), most hits filed as inhibitors. hit rate 4.4% among 360,000. AID 504333, 2011; note: nearly all actives have a fitted effect of over 60% in size
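Protein-peptide AlphaScreen: BAZ2B 50 nM, b-H3K14Ac 50 nM, 1x PBS pH 7.4 + 0.01% Tween-20. Preincubation 30 min RT; cpd 30 min RT (top 110 uM); beads 20 min RT, light-protected.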
JMJD2A Tudor inh: qHTS Assay for Inhibitors of JMJD2A-Tudor Domain. Lysine-specific demethylase 4A (Homo sapiens), O75164. AlphaScreen JMJD2A-Tudor / H3K4me3 peptide binding. Potency, µM (titrated, usually from 114 µM), usual class: inhibitors. hit rate 4.4% among 390,000; note: nearly all actives have a fitted effect of over 50% in size
Each line names hits and unclear results; the compound was inactive in the other large screens; ! = not active in a repeat. Calls come from the whole dose curve; as a rule, active = well fitted curve in the direction sought with a large enough effect; inconclusive = small, poorly fitted or top-dose-only effect, or another doubt; inactive = no such curve, though single readings can be large; an effect the other way counts as inactive or inconclusive.

O=c1c2ccccc2sn1-c1cc(S(=O)(=O)N2CCOCC2)ccc1N1CCCCC1	HP1b binding inh inconclusive, JMJD2A Tudor inh 13µM (no result: G9a block, L3MBTL1 inh, GLS inhibitor, BAZ2B inh)
COc1ccc(OC)c(NC(=O)COc2coc(CN3CCc4ccccc43)cc2=O)c1	G9a block inconclusive, BAZ2B inh inconclusive
N#Cc1cc([N+](=O)[O-])c2sc(C(N)=O)[n+]([O-])c2c1	G9a block 28µM (no result: HP1b binding inh, L3MBTL1 inh, GLS inhibitor, BAZ2B inh, JMJD2A Tudor inh)
Oc1ccc(Cl)cc1/C=C/c1ccc2cccc(O)c2n1	none
Nc1nc2nc(-c3ccccc3)cc(=O)n2[nH]1	JMJD2A Tudor inh inconclusive (no result: L3MBTL1 inh)
COc1ccc(Cn2nnnc2C(c2ccc(N(C)C)cc2)N2CCC(C(N)=O)CC2)cc1 (stereo not given)	HP1b binding inh inconclusive, G9a block 13µM, BAZ2B inh 50µM, JMJD2A Tudor inh inconclusive
Cc1nn(CCCC(=O)NCCc2ccc(Cl)cc2)c(=O)c2c1sc1ccccc12	HP1b binding inh 32µM, G9a block 6.3µM, BAZ2B inh 25µM, JMJD2A Tudor inh 7.9µM (no result: L3MBTL1 inh)
CCn1c(C(=O)Nc2ccccc2C(=O)OC)cc2sc(Cl)cc21	none (no result: L3MBTL1 inh)
CNC(=S)N(CCc1c(C)[nH]c2ccc(Cl)cc12)Cc1cc(OC)c(OC)c(OC)c1	G9a block 32µM, BAZ2B inh inconclusive, JMJD2A Tudor inh inconclusive
Brc1ccc2c(c1)C(c1ccc(N3CCOCC3)cc1)=NNC(c1cccs1)=N2	G9a block inconclusive, BAZ2B inh inconclusive
COc1ccc2oc(=O)c(C(=O)NCc3ccc(F)cc3)cc2c1	none
Cc1ccc(/C=C2\SC(=S)N(CCC(=O)Nc3cccnc3)C2=O)cc1	none (no result: L3MBTL1 inh)
O=C(CN1C(=O)NC2(CCCCC2)C1=O)Nc1ccc(F)cc1	none (no result: L3MBTL1 inh)
Cc1cc(C)cc(NC(=O)Cn2c(=O)n(Cc3ccc4c(c3)OCO4)c(=O)c3oc4ccccc4c32)c1	none (no result: L3MBTL1 inh)
COc1ccc(C(=O)N/N=C/c2cccc3cccnc23)cc1	L3MBTL1 inh inconclusive, BAZ2B inh 20µM, JMJD2A Tudor inh 56.2µM
CN(C)C(=O)c1cn(-c2ccccc2)nc1-c1cc2ccccc2o1	L3MBTL1 inh inconclusive
Cn1cccc1C(=O)N1CCC2(CC1)CN(C(=O)Nc1cccc(C#N)c1)C2	none (no result: HP1b binding inh, L3MBTL1 inh, GLS inhibitor, BAZ2B inh, JMJD2A Tudor inh)
COc1cc2[nH]c(Cl)c([N+](=O)[O-])c2cc1OC	G9a block inconclusive, BAZ2B inh 56µM, JMJD2A Tudor inh inconclusive (no result: L3MBTL1 inh)
C=CCn1c(COC)nnc1SCC(=O)c1ccc(F)cc1	G9a block 3.5µM, JMJD2A Tudor inh 40µM
CC(C)(C)c1ccc(C2Sc3ccccc3NC3=C2C(=O)c2ccccc23)cc1 (stereo not given)	HP1b binding inh inconclusive, G9a block 10µM, BAZ2B inh 8.91µM, JMJD2A Tudor inh 25.1µM (no result: L3MBTL1 inh)
COc1ccc(OCC(=O)OCc2cc(=O)n3nc(C4CC4)sc3n2)cc1	none (no result: L3MBTL1 inh)
CC1=C(C(=O)OCC(Cl)(Cl)Cl)N2C(=O)C(NC(=O)Cc3ccccc3)C2SC1 (stereo not given)	G9a block 40µM, L3MBTL1 inh inconclusive
COc1ccc2nc(SC(C)C(=O)NCC(=O)Nc3ccc(F)c(F)c3F)[nH]c2c1 (stereo not given)	G9a block 50µM
CC1CC(C)CN(CCCn2c(=S)[nH]c3ccccc3c2=O)C1 (stereo not given)	G9a block 79µM (no result: L3MBTL1 inh)
Cc1ccc(C(=O)OCC(=O)NNC(=O)c2ccc([N+](=O)[O-])cc2)o1	L3MBTL1 inh inconclusive, BAZ2B inh inconclusive
NC(C(=O)N[C@@H]1C(=O)N2C(C(=O)O)=C(Cl)CS[C@H]12)c1ccccc1 (stereo not given in full)	G9a block 2.4µM! (no result: HP1b binding inh, L3MBTL1 inh, GLS inhibitor, BAZ2B inh, JMJD2A Tudor inh)
CCCN1C(=O)/C(=C/c2ccncc2)SC1=S	HP1b binding inh inconclusive, G9a block 45µM, BAZ2B inh 25µM, JMJD2A Tudor inh inconclusive
CN1CCCC(CC2Oc3ccccc3Sc3ccccc32)C1 (stereo not given)	HP1b binding inh inconclusive, G9a block inconclusive, BAZ2B inh 50.1µM, JMJD2A Tudor inh 8.91µM
O=C(Nc1ccncc1)c1ccc2ccccc2c1	none (no result: G9a block)
Cc1c2cc(O)c(=O)cc-2oc2cc(O)c(O)cc12	HP1b binding inh 0.71µM, G9a block 7.9µM, L3MBTL1 inh 2.8µM, GLS inhibitor inconclusive, BAZ2B inh 4.5µM, JMJD2A Tudor inh 1.4µM
COc1ccc(Cn2cc3c(-c4ccc(F)cc4)nnc-3c3cc(OC)c(OC)cc32)cc1	none
CCN(Cc1ccccc1)C(=O)Cn1c(=O)n(-c2cccc(C)c2)c(=O)c2c1c1cc(C)ccc1n2C	none (no result: L3MBTL1 inh)
CCCCCC(=O)Nc1ccc(-c2csc(N)n2)cc1	G9a block 39.8µM, BAZ2B inh inconclusive (no result: L3MBTL1 inh)
CS(=O)(=O)c1ccc2sc(NC(=O)c3cc4ccccc4o3)nc2c1	G9a block 40µM (no result: L3MBTL1 inh)
COC(=O)N/N=C/c1cccs1	none
Cc1ccc(C(=O)N(c2ccc(C)cc2)S(=O)(=O)c2ccc(Cl)cc2)cc1	none (no result: L3MBTL1 inh)
O=C(CCCn1c(=O)[nH]c2ccccc2c1=O)NCc1ccccc1Cl	none (no result: L3MBTL1 inh)
CCOC(=O)N1CCN(C(=O)c2cn(CC)c3cc(N4CCN(C)CC4)c(F)cc3c2=O)CC1	G9a block 14.1µM (no result: HP1b binding inh, GLS inhibitor, JMJD2A Tudor inh)
C=CCn1c(SCC(=O)N2CC(C)OC(C)C2)nnc1-c1ccncc1 (stereo not given)	G9a block 7.9µM
CN1CCN(C(=S)Nc2ccc(S(N)(=O)=O)cc2)CC1	G9a block 39.8µM
O=C1C2CC=CCC2C(=O)N1Cc1ccccc1 (stereo not given)	none
O=C1C=C(Nc2ccccc2O)c2ccccc2C1=O	G9a block 45µM, BAZ2B inh 45µM, JMJD2A Tudor inh inconclusive
O=C(CC(c1ccc(F)cc1)c1ccco1)N1CCOCC1 (stereo not given)	none
CC1CCC(C(C)C)C(OC(=O)Cn2c(-c3ccc(F)cc3)[n+](C)c3ccccc32)C1 (stereo not given)	G9a block 25µM
CCOC(=O)CN(C(=O)CSc1nnc(-c2ccncc2)n1CCCN(C)C)c1ccccc1	HP1b binding inh inconclusive, G9a block 2.8µM, BAZ2B inh 50µM, JMJD2A Tudor inh inconclusive
C=CCn1c(SCC(=O)Nc2ccccc2C)nnc1-c1ccncc1	none (no result: L3MBTL1 inh)
CC(C(=O)NC1CCCC1)N(C(=O)Cn1nnc(-c2ccc(F)cc2)n1)c1ccccc1F (stereo not given)	none (no result: L3MBTL1 inh)
O=S(=O)(c1ccc(Cl)cc1)c1nc(-c2cccs2)oc1SCc1ccc(F)cc1	G9a block inconclusive (no result: L3MBTL1 inh)
Cc1ccccc1-c1noc(CCC(=O)NCC2CCCO2)n1 (stereo not given)	G9a block 13µM (no result: L3MBTL1 inh)
COC(=O)CCCCCCCCCC[N+]1(C)CCCCC1	G9a block 16µM, JMJD2A Tudor inh inconclusive
